Measured values: PubChem BioAssay AID1903 (Southern Research Specialized Biocontainment Screening …, 2009)
“And” between values parts separate entries of the source, which are not always exact repeats. Identical values can stand only once. The whole screen tested about 310,000 compounds, of which about 1,200 (0.39%) were called active. The rule behind the calls is not given here. Not all results are given here. Measured potencies and affinities stand elsewhere.

Target: Large T antigen (Simian virus 40) (UniProt P03070)
Sequence (P03070 whole entry, looked up): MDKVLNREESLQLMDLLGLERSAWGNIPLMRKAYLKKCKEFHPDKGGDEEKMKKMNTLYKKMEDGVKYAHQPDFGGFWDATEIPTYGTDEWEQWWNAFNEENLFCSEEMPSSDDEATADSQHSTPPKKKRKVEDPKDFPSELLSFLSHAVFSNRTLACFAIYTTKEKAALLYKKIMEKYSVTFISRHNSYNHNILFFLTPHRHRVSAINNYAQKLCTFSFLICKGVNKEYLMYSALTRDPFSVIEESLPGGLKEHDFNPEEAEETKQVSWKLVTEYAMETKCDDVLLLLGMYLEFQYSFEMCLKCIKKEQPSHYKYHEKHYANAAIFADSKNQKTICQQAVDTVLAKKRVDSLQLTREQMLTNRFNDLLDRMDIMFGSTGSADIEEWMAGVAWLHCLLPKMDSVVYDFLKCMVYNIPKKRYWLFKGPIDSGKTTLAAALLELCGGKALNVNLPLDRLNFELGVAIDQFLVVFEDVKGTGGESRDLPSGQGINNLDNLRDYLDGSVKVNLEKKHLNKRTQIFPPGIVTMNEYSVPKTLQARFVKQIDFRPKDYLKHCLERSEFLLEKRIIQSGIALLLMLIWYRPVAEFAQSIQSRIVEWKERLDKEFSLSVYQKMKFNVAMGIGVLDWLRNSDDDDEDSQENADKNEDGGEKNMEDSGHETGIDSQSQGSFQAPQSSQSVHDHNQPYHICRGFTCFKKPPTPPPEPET
Assay: TAg ATPase/helicase activity blockers – biochemical (AID 1903)
Conditions: SV40 large T antigen ATPase/helicase inhibition assay; at 20 µM; active compounds read high

inhibition, inactive:
O=C(NC1CCCCC1)C1CCCN1S(=O)(=O)c1ccc(Cl)cc1 (stereo not drawn) -4.64%, O=C(C1CC1)N1CCN(C(c2ccccc2)c2ccccc2)CC1 20.8%, COc1ccc(NC(=S)N2CCC(NC(=O)c3cccc(C)c3)CC2)cc1 19.3%, FC(F)(F)Oc1ccc(Nc2nc3ccccc3o2)cc1 17%, CS(=O)(=O)c1ccccc1C(=O)Nc1cccc(-c2nc3ccccc3o2)c1 6.81%, CCNC(=S)N/N=C/c1ccc(-c2ccccc2)o1 9.76%, CC(C)Cn1c(=O)c2ccccc2c2ccccc2c1=O 13.4%, O=C(NNC(=O)c1ccccc1-n1cccc1)c1ccc(Cl)cc1 6.79%, CCOc1cc(NS(=O)(=O)c2ccc(NC(C)=O)cc2)c(OCC)cc1NC(=O)C(C)C 9.09%, CCOc1cc(NC(=S)NC)c(OCC)cc1NC(=O)c1cccs1 9.37%, CCCCNC(=O)CNC(=O)c1nn(-c2ccc(OC)cc2OC)c(=O)c2ccccc12 4.78%, CN(C)c1ccc(/C=N/O)cc1 37.8%, CCN(Cc1ccccc1)c1ccc(/C=N/N2CCOCC2)cc1 32.1%, CN(c1ccccc1)c1ccc(/C=N/N2CCOCC2)cc1 32.7%, CCN(CC)c1ccc(/C=N\NC(N)=O)cc1 24.1%, COc1cc(OC)cc(C(=O)Nc2ccc(NC(=O)c3ccco3)c(C)c2)c1 20%, CCOC(=O)c1cccc(NC(=O)CN2CCN(c3ccc(OC)cc3)CC2)c1 38.2%, C=CCC1(CC=C)CCCN1C(=O)CC1C(=O)NCCN1Cc1ccc(OC)c(OC)c1 (stereo not drawn) 10.2%, O=C(NC1CCC(O)CC1)c1cccc2cccnc12 (stereo not drawn) 3.23%, O=C(NNC(=S)NC(=O)c1ccccc1[N+](=O)[O-])c1ccccc1O 31.4%, O=C(OCC1OC(n2ccc(=O)[nH]c2=O)C(O)C1OC(=O)c1ccccc1)c1ccccc1 (stereo not drawn) 11.7%, Cc1cn(C2OC(COC(=O)c3ccccc3)C(OC(=O)c3ccccc3)C2OC(=O)c2ccccc2)c(=O)[nH]c1=O (stereo not drawn) 4.67%, COC1OC(COC(=O)c2ccccc2)C(OC(=O)c2ccccc2)C1OC(=O)c1ccccc1 (stereo not drawn) 3.67%, O=C(OCC1OC(n2ncc(=O)[nH]c2=O)C(OC(=O)c2ccccc2)C1OC(=O)c1ccccc1)c1ccccc1 (stereo not drawn) 6.13%, CC(CCc1ccc(O)cc1)NC1C2CC3CC(C2)CC1C3 (stereo not drawn) 2.61%, Cc1ccc(NC(=O)c2cc3ccccc3cc2O)cc1 0.83%, CCOC(=O)c1nn(-c2ccc3ccccc3c2)cc1O 27.5%, CN(C)c1ccc(/C=N/NC(N)=S)cc1[N+](=O)[O-] 3.04%, Cc1ccc(/C=C2\NC(=S)NC2=O)cc1[N+](=O)[O-] 10.5%, CC(C)OP(=O)(OC(C)C)C(C)NC(=O)Cc1ccccc1 (stereo not drawn) 8.79%, Brc1ccc(-c2cn3ccccc3n2)cc1 9.2%, Cc1ccn2cc(-c3ccc(Br)cc3)nc2c1 8.41%, Fc1ccc(-c2cn3ccccc3n2)cc1 0.64%, CC(=O)Nc1cccc(-c2cn3ccc(C)cc3n2)c1 11.2%, Cc1noc(C)c1C(=O)Nc1c(F)cc(F)cc1Br 0.97%, COc1cc(/C=C/C(=O)OCC(=O)NCc2ccco2)ccc1OC(F)F 8.29%, COc1ccc(CSc2nnc(-c3ccncc3)n2C)cc1F 3.25%, CNS(=O)(=O)c1cccc2cccnc12 -1.68%, NS(=O)(=O)c1cccc2cccnc12 10.6% and 4.71%, O=S(=O)(Nc1ccc(Cl)cc1)c1cccc2cccnc12 7.28%, O=S(=O)(Nc1ccc(Br)cc1)c1cccc2cccnc12 11.5%, COc1cccc2c1O/C(=N\O)C(C(=O)Nc1ccc(C)cc1)C2 (stereo not drawn) 8.2%, S=C(c1ccc(Br)cc1)N1CCCC1 6.77%, COc1ccc(/C=N/NC(=O)c2ccoc2C)cc1OC 6.94%, COc1cccc(/C=N/NC(=O)c2ccoc2C)c1O 9.61%, COc1cc(/C=N/NC(=O)c2ccoc2C)ccc1O 18%, CCOc1ccc(/C=N/NC(=O)c2ccoc2C)cc1OC -2.86%, CCn1c(C)nc2cc(C(=O)N/N=C/c3cccc(OC)c3O)ccc21 6.05%, CCn1c(C)nc2cc(C(=O)N/N=C/c3ccc(OC)cc3)ccc21 29.8%, COc1cc(/C=N/NC(=O)c2ccc3c(c2)OCO3)ccc1O -30%, COc1cc(/C=N/NC(=O)c2ccc3c(c2)OCCO3)c(Br)c(Br)c1O 29.5%, CCCCN(C)CCN1C(=O)C2C(C(=O)Nc3ccc(OC)cc3)C3C=CC2(O3)C1C(=O)NC1CCCCC1 (stereo not drawn) 1.82%, Cc1cccc(NC(=O)CSc2ccc3nnc(-c4cccnc4)n3n2)c1 6.51%, COC(=O)c1ccc(S(=O)(=O)NNC(=O)COc2ccc(C)cc2)cc1 6.42%, Cc1c(Nc2cc(N3CCCCCC3)c3nonc3c2[N+](=O)[O-])c(=O)n(-c2ccccc2)n1C 3.53%, CC1=C(C(=O)Nc2ccccc2)C(c2ccc(O)cc2)N2C(=O)CSC2=N1 (stereo not drawn) 3.32%, Cc1nn(-c2ccccc2)c(C)c1C(=O)OCC(=O)N1CC(=O)Nc2ccccc21 10.3%, Cc1ccc2c(C)c(C(=O)N(Cc3ccc(F)cc3)C3CCS(=O)(=O)C3)oc2c1 (stereo not drawn) 7.21%, O=C1CCCN1CCCNc1ncccc1[N+](=O)[O-] 1.65%, CCC(C)(O)c1[nH]c2ccc(C(=O)OC)cc2c1C (stereo not drawn) 2.01%, CCCCC(CC)C1OCC(C[N+]2(C)CCOCC2)O1 (stereo not drawn) 19.1%, Cc1occc1C(=O)N/N=C/C=C/c1ccccc1 24.7%, COc1ccc(/C=N/NC(=O)c2cccnc2)cc1O 23.7%, Cc1occc1C(=O)N/N=C/c1ccc(N(C)C)cc1 21.7%, COc1ccc(/C=N/NC(=O)c2ccc(C)nc2)cc1O 33.4%, CCN(CC)CC(=O)c1c(N)n(Cc2ccccc2)c(=O)n(C)c1=O 6.97%, Cc1ccc(OCCNCC(O)COc2ccccc2)cc1 (stereo not drawn) 6.77%, CC(=O)Nc1cc(-c2ccccc2)ccc1O 26.7%, CC(=O)/C=C(\C)Nc1ccccc1O 21.1%, CC(=O)c1ccc(N2C(=NC(=O)C3CCCCC3)SC3CS(=O)(=O)CC32)cc1 (stereo not drawn) 14.9%, Cc1cc(C(=O)CN2C(=O)NC(Cc3c[nH]c4ccccc34)C2=O)c(C)n1C (stereo not drawn) -1.66%, CC(C)=N/N=c1\scc(C)n1Cc1ccco1 9.97%, Cc1cs/c(=N\N=C\c2ccccc2)n1Cc1ccco1 2.6%, O=C(O)c1ccccc1O 13.6%, Nc1ccc(C(=O)O)c(O)c1 2.41% and 26.8% and 24.4%, O=C(O)c1cccc(O)c1O 13%, Nc1ccc(N)c(C(=O)O)c1 12.3%, O=C(OCc1nnc(-c2ccccc2)o1)C1CC(=O)N(c2ccccc2)C1 (stereo not drawn) 4.63%, COc1ccc(CCNCC(=O)Nc2ccccc2C(F)(F)F)cc1 4.81%, CCCCc1nnc(NC(=O)C2CCN(c3ncnc4sc(C)c(C)c34)CC2)s1 6.43%, Cc1ccc(-n2nc3c(=O)n(CC(=O)NCc4ccccc4Cl)nc(C)c3c2C)cc1 10.3%, CCOC(=O)C1=C(O)/C(=C\c2cc(C)n(-c3ccccc3F)c2C)N=C1C 5.39%, O=C(NCc1cccs1)C1CCCN1C(=O)Nc1ccc(F)cc1 (stereo not drawn) 12.8%, O=C(c1ccc(S(=O)(=O)Nc2ccccc2)cc1)N1CCCC(C(F)(F)F)C1 (stereo not drawn) 11.1%, CCNC(=O)O/N=C(\C)c1sc(-c2ccc(Cl)cc2)nc1C 1.49%, CCOc1cccc(/C=C2\NC(=S)N(c3ccccc3)C2=O)c1O 18.7%, COc1cc(/C=C2\CCC/C(=C\c3ccc(O)c(OC)c3)C2=O)ccc1O 9.57%, CN=C1S/C(=C\c2ccc(OCC(=O)OC)c(OC)c2)C(=O)N1C 3.67%, COc1cc(/C=C2/SC(=S)N(c3c(C)n(C)n(-c4ccccc4)c3=O)C2=O)ccc1O 27%, CCOc1cc(/C=C2/NC(=O)N(CC(=O)OC)C2=O)ccc1OC 31.1%, COc1cc(/C=C2/C(=O)CNC2=O)ccc1O 37.6%, CN=C1S/C(=C\c2ccc(O)c(Br)c2)C(=O)N1C 28.8%, CCOc1cc(/C=C2/NC(=O)N(CC(=O)Nc3cccc(C)c3)C2=O)ccc1O 12.6%, O=C(O)C1CC(=O)N(Cc2ccc(F)cc2)C1 (stereo not drawn) 0.55%, COc1ccc(NC(=O)CCNC(C)=O)cc1NS(=O)(=O)c1ccc(F)cc1 3.53%, CCc1ccccc1NC(=O)CNC(=O)CCc1nc2sc3c(c2c(=O)[nH]1)CCCC3 24.8%, Cc1cccc(C)c1N=Nc1c(C)cc(O)cc1C 12.6%, Cc1ccccc1C1N(c2nccs2)C(=O)C2CCCN21 (stereo not drawn) 12.4%
